Results taken from PubChem BioAssay AID588720 (NMMLSC, 2011).
Measured potencies and affinities stand elsewhere. Calls of active or inactive are those of the source.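 Rule for the calls: active = good curve fit with EC50 under 10 µM, EC50 error below a tenth of EC50, span above a set limit; inactive = the rest.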

Each compound was assayed against Beta-adrenergic receptor kinase 1 (Homo sapiens) (UniProt P25098) (assay: blockers of aptamer binding to GRK2 – biochemical, flow cytometry beads, FAM-aptamer, powder set 1, dose response (AID 588720)). Settings: biotinylated GRK2 beads, FAM-aptamer displacement; series mostly up to 100 µM.
Sequence of Beta-adrenergic receptor kinase 1 (Homo sapiens) (P25098 whole entry, looked up): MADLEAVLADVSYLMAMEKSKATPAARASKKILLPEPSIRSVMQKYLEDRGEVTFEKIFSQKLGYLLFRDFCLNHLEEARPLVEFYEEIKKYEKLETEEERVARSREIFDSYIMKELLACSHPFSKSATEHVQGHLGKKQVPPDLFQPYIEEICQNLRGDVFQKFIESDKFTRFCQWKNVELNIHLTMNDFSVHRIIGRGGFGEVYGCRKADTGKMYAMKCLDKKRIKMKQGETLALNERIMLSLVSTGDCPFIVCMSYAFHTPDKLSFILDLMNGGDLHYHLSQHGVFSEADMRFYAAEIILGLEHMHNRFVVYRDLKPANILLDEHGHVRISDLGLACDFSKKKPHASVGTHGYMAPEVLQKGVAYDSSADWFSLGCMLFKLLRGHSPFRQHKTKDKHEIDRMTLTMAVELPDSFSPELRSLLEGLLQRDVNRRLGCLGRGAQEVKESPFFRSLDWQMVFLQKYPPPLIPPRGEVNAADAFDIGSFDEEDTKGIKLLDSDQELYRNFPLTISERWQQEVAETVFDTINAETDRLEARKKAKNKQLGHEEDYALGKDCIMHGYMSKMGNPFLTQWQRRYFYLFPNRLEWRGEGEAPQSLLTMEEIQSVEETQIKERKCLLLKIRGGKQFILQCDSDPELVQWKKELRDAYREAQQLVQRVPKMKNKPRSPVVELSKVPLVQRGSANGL

outcome, inactive:
Cc1ccc(CCNC(=O)CCS(=O)(=O)c2ccc(Br)cc2)cc1, O=C(CN1CCc2ccccc21)NC(=O)NCc1ccccc1, Cc1cc2ccccc2n1CCNC(=O)C(C)Oc1ccccc1 (configuration not stated), COC(=O)c1ccccc1NC(=O)CCS(=O)(=O)c1ccc(Br)s1, O=C(O)C1CC(=O)N(c2ccc3c(c2)OCCO3)C1 (configuration not stated), Cc1cc2ccccc2n1CCNC(=O)c1cccs1, CC(=O)N1CCN(Cc2nc3cc(Cl)ccc3c(=O)[nH]2)CC1
